Source: the antibiotic and cytotoxicity screens of Wong et al. (2023)
Among all 39,000 compounds or so, about 1,500 (3.8%) were called active. The entries come from a sample that favours actives as a whole.

system: HSkMC (human skeletal muscle cells); experiment: cytotoxicity call (relative viability < 0.9); details: 10 µM

SMILES | cytotoxicity call
C[C@@H]1CCCCO[C@@H](CN(C)Cc2ccc(Cl)c(Cl)c2)[C@@H](C)CN([C@@H](C)CO)C(=O)c2cc(NS(=O)(=O)c3ccc(F)cc3)ccc2O1 | inactive
Cc1sc(Nc2ccccc2)nc1-c1ccc(Cl)cc1 | inactive
Cc1ccc(S(=O)(=O)N(C)C[C@H]2Oc3ccc(NC(=O)Nc4ccc(C(F)(F)F)cc4)cc3C(=O)N([C@H](C)CO)C[C@@H]2C)cc1 | inactive
O=C1NCCCc2occc21 | inactive
C[C@@H]1CN([C@H](C)CO)C(=O)Cc2cc(NC(=O)Nc3ccc(F)cc3)ccc2O[C@@H]1CN(C)CC1CCCCC1 | active
C[C@H](CO)N1C[C@H](C)[C@H](CN(C)Cc2ccc(Oc3ccccc3)cc2)Oc2ccc(NC(=O)C3CCCCC3)cc2C1=O | inactive
CCCCCOc1ccc(-c2cc(-c3ccc(C(=O)N[C@H]4C[C@@H](O)[C@@H](O)NC(=O)[C@H]5[C@@H](O)[C@@H](C)CN5C(=O)[C@H]([C@@H](O)CC(N)=O)NC(=O)[C@H]([C@@H](O)[C@@H](O)c5ccc(O)c(OS(=O)(=O)O)c5)NC(=O)[C@H]5C[C@@H](O)CN5C(=O)[C@H]([C@@H](C)O)NC4=O)cc3)no2)cc1 | inactive
C[C@H](CO)N1C[C@H](C)[C@@H](CN(C)Cc2ccc(Cl)c(Cl)c2)OCCCC[C@H](C)Oc2ccc(NS(=O)(=O)c3ccccc3)cc2C1=O | inactive
C[C@@H]1CCCCO[C@@H](CN(C)Cc2ccc(Cl)c(Cl)c2)[C@@H](C)CN([C@@H](C)CO)C(=O)c2cc(NS(=O)(=O)c3ccccc3)ccc2O1 | active
C[C@@H]1CN([C@@H](C)CO)C(=O)c2cc(NC(=O)Nc3cccc4ccccc34)ccc2O[C@@H](C)CCCCO[C@H]1CN(C)CC1CC1 | inactive
NC(=O)CCN1C(=O)c2ccccc2C1=O | inactive
Cc1noc(C)c1S(=O)(=O)N(C)C[C@@H]1Oc2ccc(NC(=O)Cc3cn(C)c4ccccc34)cc2CC(=O)N([C@@H](C)CO)C[C@H]1C | inactive
C[C@@H]1CCCCO[C@@H](CN(C)Cc2ccc(C(=O)Nc3ccccc3N)cc2)[C@@H](C)CN([C@H](C)CO)C(=O)c2cc(NC(=O)Nc3ccc(F)cc3)ccc2O1 | inactive
C[C@H]1CN([C@@H](C)CO)C(=O)c2cc(NC(=O)Cc3cn(C)c4ccccc34)ccc2O[C@H]1CN(C)Cc1ccc(Oc2ccccc2)cc1 | inactive
C[C@H](CO)N1C[C@H](C)[C@@H](CN(C)S(=O)(=O)c2ccc(F)cc2)Oc2ccc(NS(=O)(=O)c3ccc(F)cc3)cc2CC1=O | inactive
C=CCC[C@H](Cc1ccc(F)cc1)C(=O)OC[C@H]1CCCN1C(=O)[C@@H](CC=C)CC(=O)N(CCO)Cc1ccccc1 | active
C[C@@H]1CN([C@@H](C)CO)S(=O)(=O)c2ccc(C#CC3CC3)cc2O[C@@H]1CN(C)C(=O)c1cccc(F)c1 | inactive
C[C@@H]1CN([C@@H](C)CO)C(=O)c2cccc(NC(=O)C3CCCCC3)c2O[C@H]1CN(C)Cc1ccc(Oc2ccccc2)cc1 | inactive
COc1ccc(NC(=O)N(C)C[C@@H]2Oc3c(NC(=O)Nc4cccc5ccccc45)cccc3C(=O)N([C@H](C)CO)C[C@H]2C)cc1 | inactive

SMILES | cytotoxicity call
COc1ccc(NC(=O)Nc2ccc3c(c2)C(=O)N([C@H](C)CO)C[C@H](C)[C@@H](CN(C)Cc2ccc(C(F)(F)F)cc2)OCCCC[C@@H](C)O3)cc1 | inactive
COc1ccncc1-c1ccccc1CN(C(=O)c1ccc(-c2ccc(C#N)cc2)o1)c1ccc(N2CCNCC2)cc1 | active
CCCN(C)C[C@H]1OCCCC[C@@H](C)Oc2ccc(NS(C)(=O)=O)cc2C(=O)N([C@H](C)CO)C[C@@H]1C | inactive
C[C@H]1CN([C@@H](C)CO)C(=O)c2cccc(NC(=O)Nc3cccc4ccccc34)c2O[C@H]1CN(C)Cc1ccc(Oc2ccccc2)cc1 | inactive
COc1ccc(C#Cc2ccc([C@@H]3[C@@H](CO)N4CCCCN(S(=O)(=O)c5cn(C)cn5)C[C@@H]34)cc2)cc1 | active
COc1ccc(C#Cc2ccc3c(c2)[C@]2(C(=O)N3)[C@H](c3ccccc3OCCO)N3[C@H](c4ccccc4)[C@H](c4ccccc4)OC(=O)[C@H]3[C@@H]2C(=O)O)cc1 | inactive
C[C@@H]1CN([C@H](C)CO)C(=O)c2cc(NC(=O)c3ccncc3)ccc2O[C@@H](C)CCCCO[C@@H]1CN(C)S(=O)(=O)c1ccc(Cl)cc1 | inactive
C[C@@H]1CN([C@@H](C)CO)C(=O)c2cc(NC(=O)Nc3ccc(C(F)(F)F)cc3)ccc2O[C@@H](C)CCCCO[C@H]1CN(C)C(=O)Cc1ccccc1 | active
Cc1ccc(-c2ccc3c(c2)O[C@H](CN(C)C(=O)CN(C)C)[C@H](C)CN([C@@H](C)CO)S3(=O)=O)cc1 | inactive
CC(C)NC(=O)Nc1ccc2c(c1)C(=O)N([C@H](C)CO)C[C@@H](C)[C@@H](CN(C)C(=O)NC1CCCCC1)O2 | inactive
COc1ccc(cc1)CN1CC[C@]2(CC1)CN([C@@H](CO)c1[nH]c3cc(ccc3c12)OC)C(=O)Nc1ccc(cc1)F | inactive
C[C@H]1CN([C@@H](C)CO)C(=O)c2cccc(NS(=O)(=O)c3ccc(F)cc3)c2O[C@@H]1CN(C)C(=O)Nc1ccc(C(F)(F)F)cc1 | inactive
COC(=O)C1=CC(CCCO)=C[C@@H](c2cccs2)N(Cc2cccc(OC(F)(F)F)c2)C=C1C(=O)OC | inactive
O=C(C[C@H]1C[C@@H]2c3cc(NC(=O)NC4CCCC4)ccc3O[C@@H]2[C@H](CO)O1)NCc1ccc(-c2ccccc2)cc1 | inactive
Cn1c(C(=O)N[C@H](CO)Cc2c[nH]c3ccccc23)cc(=O)n(C)c1=O | inactive
CC(C)NC(=O)N(C)C[C@H]1Oc2cc(C#Cc3cccc(F)c3)ccc2S(=O)(=O)N([C@@H](C)CO)C[C@@H]1C | inactive
C[C@H](CO)N1C[C@H](C)[C@H](CN(C)C(=O)Nc2cccc3ccccc23)Oc2c(NC(=O)Nc3ccc(C(F)(F)F)cc3)cccc2C1=O | inactive
C[C@H]1CN([C@@H](C)CO)C(=O)c2cccc(NC(=O)c3cnccn3)c2O[C@H]1CN(C)Cc1ccncc1 | inactive
C[C@@H]1CN([C@H](C)CO)C(=O)Cc2cc(NS(=O)(=O)c3ccccc3)ccc2O[C@@H]1CN(C)Cc1ccc2c(c1)OCO2 | inactive
